PubChem BioAssay AID1239 (SRMLSC, 2008)
The whole screen tested about 190,000 compounds, of which about 3,100 (1.6%) were called active. Rule as the data show it: active = fold change above about 3.3; inconclusive = no clear call, values can overlap the other calls; inactive = below that. Many of the other results were omitted from the sample, so actives are more common in it than they were.

Test: activators of NF-kB expression in neurons, primary screen, cell-based, HTS (AID 1239)
Details: human neuronal cells, NF-kB reporter expression; at 12.5 µM; hits give high values

| Structure (SMILES) | fold change |
| --- | --- |
| Cc1noc(C)c1/C=N/Nc1ccc2ccccc2n1 | 4.12 (active) |
| COc1ccc(C(=O)Nc2ccc(F)cc2F)cc1 | 3.39 (active) |
| COc1ccc(NC(=O)Nc2ccc3nsnc3c2)cc1 | 3.98 (active) |
| CCOC(=O)C1(Cc2ccccc2C(F)(F)F)CCN(C(=O)c2cc(C)n(C)n2)CC1 | 1.81 (inactive) |
| CN(c1nc2ccccc2n2c(-c3ccco3)nnc12)S(=O)(=O)c1ccccc1 | 0.98 (inactive) |
| Cc1ccc(NC(=O)Nc2ccc3oc(C)nc3c2)cc1 | 5.03 (active) |
| O=C(O)c1cccc(N=NN2CCCCCC2)c1 | 5.59 (active) |
| COc1ccccc1OCc1nc2ccccc2s1 | 4.3 (active) |
| O=C(Cc1ccc([N+](=O)[O-])cc1)N/N=C/c1ccco1 | 1.05 (inactive) |
| O=C(COc1ccc(NC(=O)c2ccccc2[N+](=O)[O-])cc1)c1ccc(F)cc1 | 1.07 (inactive) |
| CC1(C)CC(=O)CC2(C1)NCC(c1ccccc1Cl)c1c2[nH]c2ccccc12 (centres undefined) | 0.75 (inactive) |
| CC(C(=O)O)n1cnc2sc3c(c2c1=O)CCCC3 (centres undefined) | 1.12 (inactive) |
| C/C(=N\NC(=O)c1ccccc1C)c1ccc(N2CCOCC2)cc1 | 1.09 (inactive) |
| O=C(CSc1nnc2ccccn12)c1ccccc1 | 1.88 (inactive) |
| CSc1nc(N(C)NC(=O)c2cccc(C)c2)c2ccccc2n1 | 3.68 (active) |
| O=C(N/N=C/c1ccc(OCC2COCCO2)cc1)c1ccc(Br)cc1 (centres undefined) | 0.81 (inactive) |
| O=C(CN1CCOCC1)Nc1ccc(NC(=O)CN2CCOCC2)c(Cl)c1 | 1.01 (inactive) |
| COC(=O)Cc1ccc(Oc2ncc(C(F)(F)F)cc2Cl)cc1 | 1.13 (inactive) |
| CC(C)(C)OC(=O)N/N=C/c1cn(-c2ccccc2)nc1-c1cccnc1 | 0.46 (inactive) |
| Cc1ccc(-c2nn(-c3cccc(F)c3)cc2CNCCc2ccncc2)o1 | 0.82 (inactive) |
| c1ccc2[nH]c(-c3nc4ccccc4[nH]3)nc2c1 | 2.17 (inactive) |
| OCC(O)CN(c1ccccc1)c1ccccc1 (centres undefined) | 1.39 (inactive) |
| Cn1cc(CCC(=O)N2CCCC(C(=O)c3ccc(C(C)(C)C)cc3)C2)cn1 (centres undefined) | 0.83 (inactive) |
| CC1CCCN(CC(O)COc2ccc3c(c2)OCO3)C1 (centres undefined) | 1.2 (inactive) |
| CCOc1ccc(C(C)=O)cc1CSc1nnc(-c2ccncc2)n1CCOC | 0.95 (inactive) |
| Cc1ncc(CC(=O)n2cc(C(=O)c3cc(Cl)ccc3O)cn2)s1 | 0.9 (inactive) |

| Structure (SMILES) | fold change |
| --- | --- |
| COc1ccc2nc(Nc3nc(-c4cc5ccccc5oc4=O)cs3)sc2c1 | 1.2 (inactive) |
| Cc1cc(C)c(OCCN2CC(C)OC(C)C2)c(Br)c1 (centres undefined) | 1.58 (inactive) |
| CCn1c(SCc2ccc(C)cc2)nnc1-c1nn(-c2ccccc2)ccc1=O | 1.19 (inactive) |
| CC(O)CNCCOc1cccc(Oc2ccccc2)c1 (centres undefined) | 1.14 (inactive) |
| O=C(N/N=C/C=C/c1ccco1)c1cccs1 | 1.09 (inactive) |
| O=C1CC(c2ccccc2)=NN1c1ccc([N+](=O)[O-])cc1 | 1.27 (inactive) |
| CC1CCN(S(=O)(=O)c2ccc3ncn(CC(=O)N(C)C4CCCCC4)c(=O)c3c2)CC1 | 0.79 (inactive) |
| CCCCCC(=O)Nc1ccc(C(=O)N/N=C/c2ccc([N+](=O)[O-])cc2)cc1 | 1.05 (inactive) |
| COc1ccc(-c2nc3cnccn3c2NC(C)(C)CC(C)(C)C)cc1O | 0.68 (inactive) |
| Cc1ccc(NC(=O)c2cc(-c3ccc(C)o3)nc3ccccc23)nc1 | 0.88 (inactive) |
| NC(=O)Cc1ccc2sc(-c3ccccc3)nc2c1 | 6.92 (active) |
| CC(C)C(=O)Nc1c(C(=O)c2ccc(F)cc2)oc2ccccc12 | 0.89 (inactive) |
| O=C(Nc1cccc([N+](=O)[O-])c1)Nc1ccc(Cl)cn1 | 0.9 (inactive) |
| O=c1oc(/C=C/c2ccccc2)nc2ccccc12 | 4.63 (active) |
| CCc1cc2c(=O)c(-c3ccc(F)cc3)c(C(F)(F)F)oc2cc1OCC(=O)O | 1.1 (inactive) |
| O=C(Nc1ccccc1)c1ccc2c(c1)OCO2 | 3.31 (active) |
| Nc1nc(NCCCN2CCOCC2)nc(Nc2ccccc2)c1[N+](=O)[O-] | 0.82 (inactive) |
| COc1ccc2[nH]c(=O)c(-c3noc(-c4ccc(F)cc4)n3)cc2c1 | 1.09 (inactive) |
| Cc1ccc(Cc2nc(-c3cccc(C)c3)no2)cc1 | 1.99 (inactive) |
| O=C(/C=C\c1cn(-c2ccccc2)nc1-c1cccs1)N1CCOCC1 | 0.42 (inactive) |
| CCOc1nc(-c2ccc(OC)cc2)ccc1-c1noc(-c2cc(OC)c(OC)c(OC)c2)n1 | 1.01 (inactive) |
| CSc1ccc(CN(C)CC(=O)NCc2ccc(F)cc2)cc1 | 1.02 (inactive) |
| Cc1csc(NC(=O)CN2CCCCCC2)n1 | 1.18 (inactive) |
| CC1CCN(C(=S)c2cccc(O)c2)CC1 | 1.37 (inactive) |
| O=C(Cc1cccc2ccccc12)Nc1ccc2oc(-c3ccccc3)nc2c1 | 1.24 (inactive) |
| Cc1cccc(-c2noc(-c3ccc(F)cc3)n2)c1 | 8.41 (active) |

| Structure (SMILES) | fold change |
| --- | --- |
| Cc1nc(-c2ccc(Cl)cc2)sc1C(=O)CBr | 1.42 (inactive) |
| C/C(=N\N)c1c(-c2ccccc2)c2cc(Br)ccc2[nH]c1=O | 0.98 (inactive) |
| COC(=O)c1ccc(COC(=O)c2cnccn2)cc1 | 1.22 (inactive) |
| CC1CC(C)CN(S(=O)(=O)c2ccc(C(=O)NN3CCOCC3)cc2)C1 (centres undefined) | 1.27 (inactive) |
| O=C(NCCC1=CCCCC1)C1CCN(Cc2cnn(-c3ccccc3)c2-n2cccc2)CC1 | 0.8 (inactive) |
| Cc1ccc2c(c1)C(O)(CC(=O)c1cccc(-n3cccc3)c1)C(=O)N2 (centres undefined) | 1.11 (inactive) |
| COc1ccc(-c2noc(-c3ccc(C)cc3)n2)cc1 | 5.86 (active) |
| CC(=O)Nc1cc2ccc(OC(C)=O)cc2oc1=O | 1.34 (inactive) |
| CCc1cccc(NC(=O)CCNS(=O)(=O)c2cccc3nonc23)c1 | 1.16 (inactive) |
| Cc1cc(NC(=O)Nc2ccccc2[N+](=O)[O-])no1 | 1.12 (inactive) |
| NC(N)=Nc1nc2ccc(Br)cc2c(=O)[nH]1 | 3.87 (active) |
| COCCN(C(=O)CCC(=O)Nc1nccs1)C(C(=O)NC(C)(C)C)c1ccc(Cl)cc1 (centres undefined) | 1.27 (inactive) |
| Cc1ccnc(NC(=O)c2ccc(Cl)c([N+](=O)[O-])c2)c1 | 2.09 (inactive) |
| Cc1cc(C)c2nc(NC(=O)c3ccc4c(c3)OCO4)sc2c1 | 1.11 (inactive) |
| CN(CCN1CCOCC1)Cc1nc(-c2ccc3c(c2)OCO3)no1 | 1.23 (inactive) |
| COc1ccc(C(=O)NC2CCN(C(=S)Nc3ccccc3)CC2)cc1 | 1.12 (inactive) |
| Cc1cc(NC(=O)CSc2nc3ccccc3n2CC(C)C)no1 | 1.74 (inactive) |
| O=C(Nc1ccc(Cl)cn1)Nc1cccs1 | 1.65 (inactive) |
| CCC(CC)NC(=O)CSc1nnc(-c2c[nH]c3ccccc23)o1 | 1.09 (inactive) |
| CCSc1nnc(NC(=O)Cc2ccccc2OC)s1 | 1.18 (inactive) |
| COc1ccc(C(=O)Nc2ccc(S(=O)(=O)NC(C)C)cc2)cc1 | 1.12 (inactive) |
| O=C(COc1ccc([N+](=O)[O-])cc1)Nc1ccc(N2CCCC2)cc1 | 1.07 (inactive) |
| CCOc1cccc(/C=C/c2ccc3ccccc3n2)c1OC(C)=O | 4.82 (active) |
| Fc1ccccc1N=C1Nc2cccc3cccc1c23 | 0.99 (inactive) |
| O=c1nc(N/N=C/c2ccco2)cn[nH]1 | 1.22 (inactive) |
| Cc1nc(-c2ccc(NC(=O)c3cccs3)cc2)cs1 | 5.59 (active) |

| Structure (SMILES) | fold change |
| --- | --- |
| Cc1cc(C)nc(N/N=C/c2c(C)oc3ccccc23)n1 | 1.11 (inactive) |
| COc1cccc(/C(C)=N/Nc2ncc(Cl)cc2Cl)c1 | 1.88 (inactive) |
| COc1ccc(CNc2c(CO)cnc3c2cnn3C)cc1 | 1.06 (inactive) |
| Cc1nc2ccccc2c(C)c1C(=O)c1ccc(F)cc1 | 0.8 (inactive) |
| CCCCSc1nc2ccccc2[nH]1 | 2.06 (inactive) |
| CCOC(=O)CSc1nc(C)cc2c1C(=O)OC2 | 1.43 (inactive) |
| O=c1[nH]c(CCl)nc2cc(-c3ccc(Cl)cc3)sc12 | 4.29 (active) |
| CCN1C(=O)/C(=c2\s/c(=C3\Sc4ccccc4N3C)c(=O)n2C)N(C)C1=S | 1.16 (inactive) |
| COc1cccc(OCCCN2CCCCCC2)c1 | 1.08 (inactive) |
| c1ccc(Nc2nc(-c3ccncc3)cs2)nc1 | 7.4 (active) |
| Cc1nc2sc(C(=O)c3ccccc3)c(N)c2c2c1CCCC2 | 1.93 (inactive) |
| CC1CCCN(c2ccc(C(=O)NCCc3ccccc3)cn2)C1 (centres undefined) | 4.24 (active) |
| Cc1cccc(C)c1Nc1nnc(SCC(=O)Nc2sccc2C#N)s1 | 1.08 (inactive) |
| COC(=O)c1ccc(NC(=O)c2ccco2)cc1 | 2.51 (inactive) |
| COc1ccccc1-c1cc(C(=O)NCCCn2ccnc2)no1 | 1.28 (inactive) |
| Cc1nnc(SC(C(=O)Nc2cc(Cl)cc(Cl)c2)c2ccccc2)[nH]c1=O (centres undefined) | 1.02 (inactive) |
| CN1CCN(/N=C2/C(=O)Nc3ccc([N+](=O)[O-])cc32)CC1 | 1.3 (inactive) |
| COc1ccc(CNC(=O)COC(=O)/C=C/c2ccc(S(=O)(=O)N3CCOCC3)cc2)cc1 | 1 (inactive) |
| CCc1ccc(NC(=O)Cn2nc(C)c([N+](=O)[O-])c2C)cc1 | 1.28 (inactive) |
| COc1cccc(/C=C/c2ccc3ccccc3n2)c1OC(C)=O | 3.13 (inactive) |
| Cn1cc([N+](=O)[O-])c(C(=O)Nc2cnn(Cc3ccc(F)cc3)c2)n1 | 0.64 (inactive) |
| CNc1nc2c(C)cccn2c(=O)c1C=Nc1ccc(OC)cc1 | 1.61 (inactive) |
| O=C(Cc1c[nH]c2ccccc12)OCCOC(=O)Cc1c[nH]c2ccccc12 | 1.43 (inactive) |
| O=C(O)/C=C/c1ccc(S(=O)(=O)N2CCCCCC2)cc1 | 1.17 (inactive) |
| O=C(NCCOc1ccccc1)c1ccccc1 | 4.39 (active) |
| CC(C)(C)n1ncc2c(=O)n(Cc3ccc(Cl)cc3)cnc21 | 1.03 (inactive) |
